NPC1 prom act – activates the NPC1 promoter | Huh7 NPC1 promoter luciferase reporter, 24 h | Potency, µM (doses to about 9.22 µM), most hits filed as activators | hit rate 2.4% among 320,000; further: nearly all actives have a fitted effect of over 60% in size
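Luminescence from an NPC1 promoter-driven luciferase reporter in stably transfected Huh7 cells was measured after 24 h compound treatment at 37 °C, followed by 10 min ambient incubation with luciferase detection reagent.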
FLuc modulator – firefly luciferase modulation, counter-screen for miR-21 project. P08659. purified FLuc, Km substrates, luminescence inhibition. Potency, µM (doses to about 57.5 µM), hits mostly inhibitors. hit rate 6.9% among 360,000. AID 588342; further: nearly all actives have a fitted effect of over 55% in size
Target sequence (P08659 whole entry, looked up): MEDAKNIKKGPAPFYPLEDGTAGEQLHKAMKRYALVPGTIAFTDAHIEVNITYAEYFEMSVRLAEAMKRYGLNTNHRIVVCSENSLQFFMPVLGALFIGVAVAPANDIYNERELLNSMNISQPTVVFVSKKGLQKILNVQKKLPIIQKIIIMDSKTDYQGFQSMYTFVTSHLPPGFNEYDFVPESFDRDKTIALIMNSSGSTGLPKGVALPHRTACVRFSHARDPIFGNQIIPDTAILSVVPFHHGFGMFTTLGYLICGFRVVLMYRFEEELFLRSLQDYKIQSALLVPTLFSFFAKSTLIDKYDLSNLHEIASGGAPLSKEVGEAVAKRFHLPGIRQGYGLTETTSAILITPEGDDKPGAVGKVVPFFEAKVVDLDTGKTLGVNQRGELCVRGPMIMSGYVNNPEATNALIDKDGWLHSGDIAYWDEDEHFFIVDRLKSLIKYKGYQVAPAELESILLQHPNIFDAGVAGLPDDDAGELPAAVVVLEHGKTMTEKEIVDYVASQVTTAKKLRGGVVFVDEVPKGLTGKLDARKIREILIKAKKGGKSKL
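Purified P. pyralis luciferase (10nM final) with 10uM D-luciferin and 10uM ATP (Km levels) in 50mM Tris acetate pH 7.5, 10mM Mg acetate, 0.01% Tween-20, 0.05% BSA; qHTS 6-point titration, ~60 µM downward; luminescence read.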
ELG1 genotox – inducers of genotoxicity in HEK293T ELG1-luciferase cells. HEK293T ELG1-luciferase reporter, luminescence, 16 h. Potency, µM (highest dose often 46 µM), usual class: activators. hit rate 1.3% among 330,000. AID 504466; further: nearly all actives have a fitted effect of over 60% in size
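DMSO vehicle served as control against compound-treated ELG1-luciferase HEK293T cells; exposure lasted 16 hr at 37 °C and 5% CO2, followed by ONE-Glo luminescence detection after 30 min.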
Rab9 promoter act – activates the Rab9 promoter. hit rate 2.8% among 320,000. Potency, µM (series often up to 9.22 µM), actives largely listed as activators. AID 485297. Huh7 Rab9 promoter-luciferase reporter, luminescence, 24 h; further: nearly all actives have a fitted effect of over 60% in size
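Huh7 cells stably carrying a Rab9 promoter-luciferase reporter, 1500 cells per well in OP-MEM I with 10% FBS, treated with compound 24 hours at 37C. Luciferase activity read by luminescence after 10 minutes with Amplite reagent.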
SMN2 splice up – enhancers of SMN2 splice variant expression; Potency, µM (top dose mostly 46.1 µM), actives largely listed as activators; hit rate 2.8% among 210,000; AID 1458; HEK293 SMN2-luciferase splicing reporter, luminescence, 30-36 h; further: nearly all actives have a fitted effect of over 55% in size
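qHTS luciferase splicing reporter: luminescence rises when SMN2 exon 7 is included in transfected HEK293 cells. Compound exposure lasted 30-36 h at 37C, with 4.5 mM final sodium butyrate as control, followed by a ONE-Glo read.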
Numbers stand for hits; 0 = inactive; ? = inconclusive; - = not tested or not shown; [ ] = another dose, or the depositor's remark. Hits are enriched below; roughly 7.4% of the tested compounds scored in any of these assays. The call rests on the fitted dose curve; in most records, active means well fitted curve in the direction sought with a large enough effect; inconclusive means small, poorly fitted or top-dose-only effect, or another doubt; inactive means no such curve, though single readings can be large; an effect the other way counts as inactive or inconclusive.

SMILES | NPC1 prom act | FLuc modulator | ELG1 genotox | Rab9 promoter act | SMN2 splice up
Cc1nc(SCC(=O)OC(C)(C)C)c2c3c(sc2n1)CCCC3 | - | 0 | - | - | 0
c1ccc(-c2cn(CC3CCCCC3)nn2)cc1 | 3.5µM | 15µM | ? | 2.2µM | -
COc1cc(-c2nc3cnccn3c2Nc2ccc(C(C)C)cc2)ccc1O | 0 | 0 | 0 | 0 | 0
Cc1ccc(C(=O)CSc2n[nH]c(C)n2)cc1 | 0 | ? | ? | 0 | 0
CCOc1ccc2nc(NC(=O)C3CCCO3)sc2c1 (stereo not given) | 0 | 0 | 0 | 0 | -
CN1CC[C@@]2(CCCN(C(=O)c3cccc(F)c3)C2)C1 | - | - | - | - | 0
Cc1nn2c(nc1=O)SCC(c1ccccc1)=N2 | 2.24µM | 0 | ? | 3.55µM | ?
COc1ccc(CC(=O)O/N=C(\N)c2ccncc2)cc1 | 0 | 0 | 0 | 0 | -
Cc1ccc(S(=O)(=O)N2CCOCC2)cc1C(=O)OCc1nnc(-c2ccccc2)o1 | 0 | 0 | 0 | 0 | -
Cc1cccc(N(C)S(=O)(=O)c2csc(C(N)=O)c2)c1 | 0 | 0 | 0 | 0 | -
O=C(c1cc2ccc3cccnc3c2[nH]1)N1CCCCC1 | - | 1.2µM | - | - | -
Cc1cc(N)ccc1-c1cc2ccccc2oc1=O | 0 | ? | 0 | 0 | -
CCn1nnnc1SCC(=O)Nc1nnc(C(C)C)s1 | 0 | 0 | 0 | 0 | 0.4µM
CCc1nnc(NC(=O)c2ccc(-c3ccccc3Cl)o2)s1 | 0 | ? | 21µM | ? | 0
Cc1noc(C)c1COc1ccccc1C(=O)N(C)CC(=O)Nc1ccc(F)c(F)c1F | 0 | - | 0 | 0 | -
CC(=O)c1cccc(OCc2cc(C(=O)NCCC3=CCCCC3)no2)c1 | 2.5µM | 9.5µM | ? | ? | -
CCCn1ncc(CN2CCC(N3CCC(C(=O)N4CCOCC4)CC3)CC2)c1C | 0 | 0 | 0 | 0 | 0
NC(N)=Nc1nc2ccc([N+](=O)[O-])cc2[nH]1 | 0 | 0 | 0 | 0 | 0[9.22 µM]
O=C(Cc1ccccc1)Nc1c(C(=O)Nc2ccccc2F)oc2ccccc12 | - | 0 | - | - | 0
CC(C)(C)c1ccc(-c2ncccc2O)cc1 | 0 | 13µM | 0 | 0 | -
CC(=O)NCCC(=O)N1CCCC(CNC(=O)c2ccc(-c3ccccc3)cc2)C1 (stereo not given) | 0 | 15µM | 0 | 0 | 0
O=C(NC(Cc1c[nH]c2ccccc12)C(=O)N/N=C/c1cccc2ccccc12)c1cccs1 (stereo not given) | 0 | 0 | 0 | 0 | 0
O=C(Nc1ccccc1)C(=O)Nc1ccc2c(c1)N(C(=O)C1CC1)CCC2 | 1.12µM | 3.38µM | 1.64µM | 1.12µM | -
O=C(Nc1ccc(Cl)cc1)N1CCOC12CCC1(CC2)OCCO1 | 0 | 17µM | 0 | 0 | 0
CC(C)(C)c1cc(-c2nc(N)nc(N)n2)cc(C(C)(C)C)c1 | 0 | 0 | 0 | 0 | 0
SMILES | NPC1 prom act | FLuc modulator | ELG1 genotox | Rab9 promoter act | SMN2 splice up
COc1ccc(/C=C/C(=O)c2c(O)cc(C)oc2=O)c(OC)c1 | 3.5µM | 1.3µM | 16µM | 1.8µM | 0
Cc1ccccc1S(=O)(=O)Oc1ccc2ccc(O)cc2c1 | 0 | 17µM | 0 | 0 | -
N#Cc1cc2c(nc1SCC(=O)N1CCOCC1)CCCCC2 | 0 | 0 | ? | 0 | 0
NC(=O)c1ccccc1N/C=C/C(=O)c1ccc(Cl)cc1Cl | 0.794µM | 0.19µM | ? | 0.501µM | 1µM
COc1ccc(CCNC(=O)C2(C)CCC(=O)N2Cc2ccc(C)cc2)cc1OC (stereo not given) | 0 | 0 | 0 | 0 | -
O=C(NCc1ccco1)c1ccc2ccccc2c1 | ? | 13µM | 0 | ? | 0
O=C(O)c1cc(-c2c[nH]c3ccccc23)nc2cc3ccccc3cc12 | 0 | 0.67µM | 0 | 0 | -
CC(=O)Oc1ccc(C(=O)Nc2cccc(NC(=O)c3ccco3)c2)cc1 | 0 | 15.1µM | 0 | 0 | -
O=C(Nc1ccc(Cl)cn1)Nc1ccccc1Cl | 0 | 0 | 0 | ? | 0
Fc1cc(Cl)c(OCc2noc(-c3ccsc3)n2)c(Cl)c1 | ? | ? | 0 | 3.2µM | -
O=C(NCCSCc1c(F)cccc1Cl)Nc1ccccc1 | 0 | 16.9µM | 0 | 0 | -
Cc1cc(N2C(=O)[C@@H]3[C@H](C2=O)[C@@H]2C[C@H]3C(Br)C2Br)no1 (stereo not given in full) | 0 | 0 | 0 | 0 | -
Cc1cc(N2CC(C(=O)Nc3nccs3)CC2=O)ccc1C(C)C (stereo not given) | 0 | 11µM | 0 | 0 | -
CC(C)(C)c1ccc(C(=O)Cn2nc(C(=O)O)c3ccccc3c2=O)cc1 | 0 | 9.53µM | 0 | 0 | -
COC(=O)Cn1cc([N+](=O)[O-])nc1C | 0 | 0 | 0 | 0 | 0
Cc1cc(C)n2nc(Nc3ccccc3)cc2n1 | 0 | 17µM | 0 | 0 | 0
COc1cc2cc(CCCOC(=O)c3ccc(C(F)(F)F)cc3)oc(=O)c2cc1OC | 0 | 0 | 0 | 0 | -
O=C(/C=C/c1ccc2c(c1)OCO2)Nc1ccc(Cl)cn1 | 1.1µM | 1.9µM | 2.1µM | 0.56µM | 10µM
CCS(=O)(=O)c1ccc2oc(Nc3ccc(OC)cc3)nc2c1 | 0 | ? | 0 | 0 | 0
Cc1ccc(NC(=O)c2ccc3c(c2)C(=O)N(CC2CCCO2)C3=O)cc1C (stereo not given) | 0 | 11µM | 0 | 0 | -
COc1cc(SC)ccc1C(=O)Nc1ccccc1C#N | 0 | ? | 9.2µM | 0 | 13µM
COc1ccc(C(=O)O)c(OC)n1 | 0 | 0 | 0 | 0 | -
Cc1ccc(/C=C2/SC(=S)N(c3ccc(S(=O)(=O)Nc4nccs4)cc3)C2=O)cc1 | 0 | ? | 0 | 0 | -
CC(C)C(=O)Nc1ccc2nc(SCCOc3ccccc3)sc2c1 | - | 0 | - | - | -
CCOC(=O)c1c(CSCc2ccccc2)oc2ccc(O)c(CN(C)C)c12 | 0 | 0 | 0 | 0 | -
SMILES | NPC1 prom act | FLuc modulator | ELG1 genotox | Rab9 promoter act | SMN2 splice up
Fc1ccc(-c2csc(N3CCSCC3)n2)cc1 | 0 | 16.9µM | 0 | 0 | 0
O=C(Nc1ccccc1)Nc1ccc(C(=O)N2CCCC2)cc1 | 0.56µM | 2.4µM | ? | 0.35µM | 6.3µM
O=C(CSc1nccn1Cc1ccccc1)Nc1nc2ccccc2s1 | - | 17µM | - | - | -
COc1cccc(NC(=O)C2CCN(S(=O)(=O)c3c(C)noc3C)CC2)c1 | - | 0 | - | - | 0
COc1ccc(NC(=O)Nc2nc3c(s2)CCCC3)cc1 | 4µM | 4.8µM | 0 | 1.8µM | 13µM
O=C(CCC1CCCC1)N1CCc2c([nH]c3ccccc23)C1c1ccc(Cl)cc1 (stereo not given) | - | 0 | - | - | -
CC1(CCC(=O)N2CCCC(Nc3ccc(F)cc3)C2)CC1 (stereo not given) | 0 | 0 | 0 | 0 | -
COC(=O)c1ccc(-c2nc3ccccc3[nH]2)cc1 | 0.708µM | 1.69µM | ? | 0.501µM | 8.91µM

Bioassay records: PubChem BioAssay, National Center for Advancing Translational Sciences (NCATS)
